Test [1] in a line: Quantitative High-Throughput drug screen in 47 multiple myeloma cell lines against the NCATS MIPE library collection: PCM6_Riken cell viability assay (AID 1919870). Further: nearly all actives have a fitted effect of over 30% in size. The gist of the method:
(§1)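 500 cells/well per myeloma line exposed to pinned MIPE 4.0 compounds for 48 h at 37 °C, 5% CO2. Viability read as ATP by CellTiter-Glo luminescence, normalised to DMSO-only (100%) and media-only (0%) wells.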

The nature of test [2]: Quantitative High-Throughput drug screen in 47 multiple myeloma cell lines against the NCATS MIPE library collection: PE2_PLB cell viability assay (AID 1919869). Further: nearly all actives have a fitted effect of over 35% in size. Further: potency means the concentration at half of the fitted maximal effect. Summed up:
as §1

The nature of test [3]: Quantitative High-Throughput drug screen in 47 multiple myeloma cell lines against the NCATS MIPE library collection: OPM2_DSMZ cell viability assay (AID 1919872). Further: nearly all actives have a fitted effect of over 30% in size. Further: potency means the concentration at half of the fitted maximal effect. Summed up:
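Steps: seed 500 cells per well; pin-transfer MIPE 4.0 library; incubate 48 h at 37C, 5% CO2, humidified; add CellTiter-Glo, 5 min room temperature; read luminescence.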

A short description of test [4]: Quantitative High-Throughput drug screen in 47 multiple myeloma cell lines against the NCATS MIPE library collection: KMS11_JCRBsus cell viability assay (AID 1919873). Further: nearly all actives have a fitted effect of over 50% in size. Further: potency means the concentration at half of the fitted maximal effect. The gist of the method: as §1
Test [5] in a line: Quantitative High-Throughput drug screen in 47 multiple myeloma cell lines against the NCATS MIPE library collection: KMS28BM_JCRB cell viability assay (AID 1919874). Further: nearly all actives have a fitted effect of over 35% in size. Further: potency means the concentration at half of the fitted maximal effect. Summed up:
as §1

In PubChem BioAssay (NCATS) one finds Potency data, which are given here for 11 molecules.

Records with an inconclusive call do not appear. Active and inactive are the calls of the source. The call rests on the fitted dose curve; in most records, active means well fitted cell-killing curve with a large enough effect; inconclusive means small, poorly fitted or top-dose-only effect, or effect the other way; inactive means no such curve, though single readings can be large or run the other way.

Regarding `CC(C)(C)OC(=O)CN(Cc1ccc(Cl)cc1)Cc1ccc([N+](=O)[O-])s1`, in test [1], the Potency entry was “inactive”.
On to `CCc1ccc(CCOc2ccc(CC3SC(=O)NC3=O)cc2)nc1` (stereo not given), for which the Potency result in test [2], in test [3], in test [4] and in test [5] was “inactive” throughout.
On to `Nc1nc2ccc(OC(F)(F)F)cc2s1`, for which the Potency entry in test [2], in test [4] and in test [5] was “inactive” throughout. Besides, in test [3], the Potency is 18.7 µM (active).
On to `O=C(O)COCCN1CCN(C(c2ccccc2)c2ccc(Cl)cc2)CC1` (stereo not given), for which the Potency entry in test [2], in test [3], in test [4] and in test [5] was “inactive” throughout.
`NC(=O)c1ccc(I)c([N+](=O)[O-])c1`: the Potency in test [2] was 20.9 µM (active). Also, the Potency entry in test [3], in test [4] and in test [5] was “inactive” throughout.
Take `CCC(=O)N[C@H]1CC[C@H](C(=O)N(C)c2ccc(-c3nc4ccccc4o3)cc2)C1`: the Potency is 13.2 µM (active) in test [2] and 14.8 µM (active) in test [5]. Besides, the Potency result in test [3] is “inactive”.
As to `S=C(NCc1ccc2c(c1)OCO2)N1CCN(c2ncnc3c2oc2ccccc23)CC1`, the Potency in test [2] was 6.79 µM (active); in test [4], 1.52 µM (active); in test [5], 1.36 µM (active).
Consider `CC[C@@H](C)[C@H](NC(=O)[C@H](CC1CCCCC1)NC(=O)c1ccno1)C(=O)N1CCC2(CCc3ccccc32)CC1`, for which the Potency entry in test [2] and in test [5] was “inactive” in each case. Further, in test [3], the Potency is 11.8 µM (active).
Consider `O=C(Nc1cccnc1)N1CCC(Cc2cccc(Oc3ccc(C(F)(F)F)cn3)c2)CC1`, for which the Potency in test [2] was 16.6 µM (active); in test [5], 8.33 µM (active). Moreover, in test [3], the Potency result is “inactive”.
In the case of `O=C1[C@H](Cc2ccc(O)cc2)N2C(=O)CCN(C(=O)NCc3ccccc3)[C@H]2CN1Cc1cccc2ccccc12`, the results for the Potency in test [2] and in test [4] were 4.69 µM (active) and 1.66 µM (active), respectively.
In the case of `CNC[C@H](O)c1cccc(O)c1`, the Potency result in test [2], in test [3], in test [4] and in test [5] was “inactive” in each case.
